# Screens (PubChem BioAssay)
# GoLoco inh red: qHTS Assay for Inhibitors of RGS12 GoLoco Motif Activity (Red Fluorophore) | hit rate 0.44% among 230,000 | Potency, µM (top dose mostly 61.6 µM), actives largely listed as inhibitors | Gai1:RGS12 GoLoco peptide FP, rhodamine, 10 min | Guanine nucleotide-binding protein G(i) subunit alpha-1 (Homo sapiens), P63096 | AID 880, 2007; active means well fitted inhibition curve with a large enough effect, not every such curve was filed as active; inactive means no such curve, though single readings can be large or run the other way; further: nearly all actives have a fitted effect of over 30% in size
# ERG Ets-DNA blk: qHTS for Small Molecule Inhibitors of the ERG Ets/DNA interaction; Potency, µM (doses to about 76.9 µM), most hits filed as inhibitors; hit rate 0.028% among 370,000; Transcriptional regulator ERG (Homo sapiens), P11308; AID 624246, 2012; fluorescence polarization, His-ERG Ets domain / labelled DNA; active means well fitted inhibition curve with a large enough effect in the polarisation, with a control signal flat; inconclusive means small, poorly fitted or top-dose-only effect, or effect the other way, or a change in a side signal; inactive means no such curve, though single readings can be large or run the other way; the % refers to the polarisation;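 further: polarization taken with two DNA probes labelled with fluorescein and Texas red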
#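 His-tagged ERG Ets domain (1 uM in the protein solution; 300mM KCl, 50mM Tris-HCl, 1mM EDTA, 1mM DTT, pH 7.5) received compound, then a probe mix of 5 nM fluorescein-DNA and 100nM Texas-615-DNA. Fluorescence polarization was read for both dyes.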
# RECQ1 inh: qHTS Assay for Inhibitors of RecQ-Like Dna Helicase 1 (RECQ1); AID 2549, 2010; RECQ1 DNA unwinding, red fluorescence kinetic read; hit rate 0.54% among 240,000; Potency, µM (highest dose often 57.3 µM), most hits filed as inhibitors; further: nearly all actives have a fitted effect of over 30% in size
# Target sequence (P46063 whole entry, looked up): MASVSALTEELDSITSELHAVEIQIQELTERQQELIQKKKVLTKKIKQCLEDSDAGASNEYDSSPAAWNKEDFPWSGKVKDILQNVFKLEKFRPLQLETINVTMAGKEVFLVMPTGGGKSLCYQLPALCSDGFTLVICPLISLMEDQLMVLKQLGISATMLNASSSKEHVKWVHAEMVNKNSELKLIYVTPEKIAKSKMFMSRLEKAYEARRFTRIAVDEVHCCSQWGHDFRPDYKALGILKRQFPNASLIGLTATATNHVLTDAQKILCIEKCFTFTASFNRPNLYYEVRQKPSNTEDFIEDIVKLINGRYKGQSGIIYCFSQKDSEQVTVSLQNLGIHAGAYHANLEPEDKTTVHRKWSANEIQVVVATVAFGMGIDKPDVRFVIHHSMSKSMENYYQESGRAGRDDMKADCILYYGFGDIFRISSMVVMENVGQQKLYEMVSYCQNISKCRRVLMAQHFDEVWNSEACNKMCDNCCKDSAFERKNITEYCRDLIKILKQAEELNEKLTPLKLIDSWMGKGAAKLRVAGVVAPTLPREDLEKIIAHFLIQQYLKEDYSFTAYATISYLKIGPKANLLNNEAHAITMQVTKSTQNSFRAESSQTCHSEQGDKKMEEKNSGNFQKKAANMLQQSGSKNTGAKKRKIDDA
#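 RECQ1T1 50 nM; forked duplex (20 bp + 30-nt ss tails) 200 nM, ATP 2 mM final; pH 8.0, 2 mM MgCl2, 2.5 ug/ml poly(dI-dC); 15 min compound preincubation; discontinuous kinetic read over 2 h at RT.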
# TexasRed fluor: Total Fluorescence Counterscreen for Inhibitors of the Interaction of Thyroid Hormone Receptor and Steroid Receptor Coregulator 2; Potency, µM (titrated, usually from 106 µM); TRb/SRC2 Texas Red total fluorescence interference; hit rate 0.29% among 280,000; active means well fitted curve in either direction with a large enough effect; inconclusive means small, poorly fitted or top-dose-only effect
#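 Human TRb ligand-binding domain at 0.6 uM with 20 nM Texas Red SRC2 peptide in Tris buffer containing 1 uM T3 and 5% DMSO, incubated with compound 5 h at ambient temperature. Total fluorescence (555/632 nm) calculated as parallel + 2 × perpendicular.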
# BLM helicase inh: qHTS Assay for Inhibitors of Bloom's syndrome helicase (BLM) | Potency, µM (doses to about 56.1 µM), most hits filed as inhibitors | recombinant BLM DNA unwinding, fluorescence dequenching | AID 2528, 2010 | hit rate 0.2% among 350,000 | RecQ-like DNA helicase BLM (Homo sapiens), P54132; further: nearly all actives have a fitted effect of over 35% in size
# TRb-SRC2 inh: qHTS for Inhibitors of the Interaction of Thyroid Hormone Receptor and Steroid Receptor Coregulator 2; Potency, µM (titrated, usually from 106 µM), hits mostly inhibitors; TRbeta-SRC2 peptide binding, fluorescence polarization; receptor liganded with 1 µM T3; AID 1469, 2008; hit rate 0.065% among 280,000; further: nearly all actives have a fitted effect of over 50% in size
#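 Compounds were added to 0.6 uM TRb ligand-binding domain and 20 nM Texas Red-labeled SRC2 peptide in Tris buffer containing 1 uM T3, incubated 5 hr at ambient temperature, then read by fluorescence polarization.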
# A number is an active result; i = inactive; ? = inconclusive; nt = no result shown; ! = not confirmed by another sample; [ ] = another dose, or the depositor's remark. The list is not random: actives were taken first. Their share in the collection is about 0.71%. Unless noted, the call rests on the fitted dose curve; in most records, active means well fitted curve in the direction sought with a large enough effect; inconclusive means small, poorly fitted or top-dose-only effect, or another doubt; inactive means no such curve, though single readings can be large; an effect the other way counts as inactive or inconclusive.
SMILES,GoLoco inh red,ERG Ets-DNA blk,RECQ1 inh,TexasRed fluor,BLM helicase inh,TRb-SRC2 inh
CCOc1ccccc1CNC(=O)c1nn(C)c2c1CS(=O)(=O)c1ccccc1-2,nt,i,nt,0.11µM[quencher],i,i
CCC(/C=C1\Sc2ccc(OC)cc2N1CC)=C\c1sc2ccc(OC)cc2[n+]1CCCS(=O)(=O)[O-],i,i,i,39.8µM[fluorescent],i,?
CC(=O)OC[C@@H]1O[C@@H](O/N=C2/C[C@@H](O)[C@@H](O)[C@@H]3[C@@H]4C(=O)N(c5cccc(Oc6ccccc6)c5)C(=O)[C@H]4CC[C@@H]23)[C@H](OC(C)=O)[C@H](OC(C)=O)[C@@H]1OC(C)=O,nt,nt,i[11.5 µM],i[11.2 µM],i[12.4 µM],i[11.2 µM]
CC(=O)OC[C@@H]1O[C@H](CCO/N=C(\C)CCN2CCCc3nc(C)c(C)cc32)C=C[C@@H]1OC(C)=O,nt,nt,i[11.5 µM],i[11.2 µM],i[12.4 µM],i[11.2 µM]
COn1c(SCc2ccccc2)nc2ccccc2c1=O,i,i,i,i,i,i
CC(C)C[C@H](NC(=O)[C@H](CCCCN)NC(=O)[C@H](CCCNC(=N)N)NC(=O)[C@H](C)NC(=O)[C@H](CO)NC(=O)[C@H](CCCCN)NC(=O)[C@H](CCCNC(=N)N)NC(=O)[C@H](C)NC(=O)CNC(=O)[C@@H](NC(=O)[C@H](Cc1ccccc1)NC(=O)CNC(=O)CNC(=O)[C@@H](N)Cc1ccccc1)[C@H](C)O)C(=O)N[C@@H](C)C(=O)N[C@@H](CC(N)=O)C(=O)N[C@@H](CCC(N)=O)C(=O)O,i,nt,i,i,nt,i
CCCCc1nc2c(c3c1C[C@H](C)OC3)CN(S(=O)(=O)c1c(C)noc1C)CC2,i[14.2 µM],nt,i[11.5 µM],i[11.2 µM],i[12.4 µM],i[11.2 µM]
C=CCN1C(=O)/C(=C/C=C2/N(CC)c3ccc(S(=O)(=O)N(C)C)cc3N2CC)SC1=S,i,i,3.98µM,?,10µM,i
COc1cc(/C=C2\SC(=S)N(NS(=O)(=O)c3ccc(C)cc3)C2=O)ccc1O,i,i,22µM,i,i,i
COc1ccc2[nH]c(O)c(N=O)c2c1,16µM,i,i,i,i,i
COC(=O)/C(C#N)=C/c1ccc(-c2ccc(S(N)(=O)=O)cc2)o1,i,i,3.2µM,i,i,i
CCOC(=O)[C@H](C)Oc1ccc(Oc2nc3ccc(Cl)cc3o2)cc1,nt,nt,nt,i,nt,i
Cc1ccc2c(c1)C1C=CCC1C(C(=O)O)N2 (configuration not stated),i,nt,8.9µM,i,14µM,i
CCN(CC)c1cc(Cl)c2nonc2c1N,i,i,i,i,i,i
C[N+]1=C2CCCCCN2C(O)(c2ccccc2)C1 (configuration not stated),14.1µM,nt,i,i,i,i
OC(COCc1ccccc1)COCc1ccccc1,nt,i,nt,nt,nt,nt
CC(C)=CC(=O)Nc1ccc(S(=O)(=O)Nc2onc(C)c2C)cc1,nt,i,nt,nt,i,nt
Cc1nc(N=Nc2cc(S(=O)(=O)O)c3cc([N+](=O)[O-])cc(S(=O)(=O)O)c3c2)c(COP(=O)(O)O)c(C=O)c1O,i,nt,?,28µM[quencher],i,i
CC1=C(/C=C/C(C)=C/C=C/C(C)=C\C(=O)O)C(C)(C)CCC1,i,i,i,28µM![fluorescent],i,22µM!
COc1cc(C2NC(=O)NC(C)=C2C(=O)OCc2ccccc2)ccc1O (configuration not stated),nt,i,i,i,14µM,i
CCCCCCOC(=O)C1(O)CC2OC1(C)n1c3ccccc3c3c4c(c5c6ccccc6n2c5c31)C(=O)NC4 (configuration not stated),i,nt,i[2.31 µM],i,i[2.38 µM],i
CC(C)C[C@@H](CC(=O)N[C@H](CC(=O)N[C@@H]1CCCC[C@H]1C(=O)N[C@H](CC(=O)N[C@@H](CCC(=O)O)CC(=O)O)Cc1c[nH]c2ccccc12)C(C)C)NC(=O)[C@@H]1CCCC[C@H]1N,i,nt,i,i,7.1µM,i
COc1cccc(NC(=O)CSc2ncc(S(=O)(=O)c3ccccc3)c(=O)[nH]2)c1,i,i,i,i,i,i
Cc1cccc(NS(=O)(=O)c2ccc3c(c2)CCN3C(=O)CCC(=O)O)c1C,nt,i,nt,i,i,i
COc1ccc(NC(=O)CSc2nncn3c2cc2oc(C)cc23)cc1OC,nt,i,nt,i,i,i
SMILES,GoLoco inh red,ERG Ets-DNA blk,RECQ1 inh,TexasRed fluor,BLM helicase inh,TRb-SRC2 inh
O=C(OCC(=O)N1CCN(C(=O)c2ccco2)CC1)c1cc(-c2ccc(Cl)c(Cl)c2Cl)nc2ccccc12,i,i,i,i,i,i
O=C(NCc1ccccc1)c1ccc2nc(-c3ccco3)c(-c3ccco3)nc2c1,i,i,?,?,14µM,i
C[C@]12CC[C@@H]3c4cc(O)c(O)cc4CC[C@H]3[C@@H]1CC[C@@H]2O,7.9µM,i,i,i,i,i
CCCCCCCC/C=C\CCCCCCCC(=O)OC,nt,nt,nt,i,nt,i
COc1cc(/C=C2\SC(=S)N(NS(=O)(=O)c3ccccc3)C2=O)ccc1O,i,i,28µM,i,i,i
C=C1CC[C@H](O)C/C1=C/C=C1\CCC[C@]2(C)C([C@H](C)CCCC(C)(C)O)CC[C@@H]12 (some centres not stated),i,nt,i,i,nt,i
COc1cc2cc3c(N)c(C(=O)Nc4sc(C)c(C)c4C#N)sc3nc2cc1OC,i,i,10µM,?,32µM,?
COCCCNC(=O)CS(=O)(=O)Cc1nc(-c2cccc(OC)c2)oc1C,i,i,i,i,i,i
CCn1c(=O)c(=O)[nH]c2cc(C(=O)NC3CCCc4ccccc43)ccc21 (configuration not stated),i,i,i,40µM[fluorescent],i,i
Cc1oc(-c2ccc(C(=O)Nc3ccc(F)cc3F)cc2)nc1COc1ccccc1,nt,i,nt,i,i,i
CC(COc1ccc(/C=C/c2ccccc2)cc1)[N+](C)(C)C (configuration not stated),10µM,i,i,i,nt,i
